Reference: ChEMBL document CHEMBL2218924, “A broad activity screen in support of a chemogenomic map for kinase signalling research and drug discovery” (Biochem J, 2013)

What was measured:
[1] = target: T1, Ephrin type-A receptor 3 (Homo sapiens) (UniProt P29320); details: at 10 µM
T1 sequence (whole entry): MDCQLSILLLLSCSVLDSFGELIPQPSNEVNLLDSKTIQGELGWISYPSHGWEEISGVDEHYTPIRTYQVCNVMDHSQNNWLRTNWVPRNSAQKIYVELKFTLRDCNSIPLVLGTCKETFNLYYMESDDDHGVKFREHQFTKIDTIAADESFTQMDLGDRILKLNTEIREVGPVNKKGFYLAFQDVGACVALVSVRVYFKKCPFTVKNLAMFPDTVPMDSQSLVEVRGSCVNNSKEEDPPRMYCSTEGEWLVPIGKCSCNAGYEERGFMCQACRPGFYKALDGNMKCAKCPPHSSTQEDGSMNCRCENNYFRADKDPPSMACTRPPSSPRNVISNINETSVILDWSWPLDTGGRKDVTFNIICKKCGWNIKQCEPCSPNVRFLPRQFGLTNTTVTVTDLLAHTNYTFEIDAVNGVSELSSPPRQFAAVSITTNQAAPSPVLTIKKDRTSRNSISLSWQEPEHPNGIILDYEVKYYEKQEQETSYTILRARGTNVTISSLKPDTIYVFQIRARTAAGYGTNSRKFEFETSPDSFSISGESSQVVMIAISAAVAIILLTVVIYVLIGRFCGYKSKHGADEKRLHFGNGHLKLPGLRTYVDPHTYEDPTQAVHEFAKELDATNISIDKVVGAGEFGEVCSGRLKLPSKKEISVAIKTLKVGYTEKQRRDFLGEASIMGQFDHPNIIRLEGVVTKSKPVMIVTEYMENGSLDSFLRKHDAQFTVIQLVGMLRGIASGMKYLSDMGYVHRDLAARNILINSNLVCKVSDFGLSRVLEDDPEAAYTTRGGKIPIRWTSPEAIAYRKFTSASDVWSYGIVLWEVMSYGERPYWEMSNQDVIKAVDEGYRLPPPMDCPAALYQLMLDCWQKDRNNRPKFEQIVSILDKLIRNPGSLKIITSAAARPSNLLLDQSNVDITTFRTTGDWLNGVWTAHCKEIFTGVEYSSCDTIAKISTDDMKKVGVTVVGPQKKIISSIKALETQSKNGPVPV

[2] = target: T2, Ephrin type-A receptor 8 (Homo sapiens) (UniProt P29322); details: at 1 µM
T2 sequence (whole entry): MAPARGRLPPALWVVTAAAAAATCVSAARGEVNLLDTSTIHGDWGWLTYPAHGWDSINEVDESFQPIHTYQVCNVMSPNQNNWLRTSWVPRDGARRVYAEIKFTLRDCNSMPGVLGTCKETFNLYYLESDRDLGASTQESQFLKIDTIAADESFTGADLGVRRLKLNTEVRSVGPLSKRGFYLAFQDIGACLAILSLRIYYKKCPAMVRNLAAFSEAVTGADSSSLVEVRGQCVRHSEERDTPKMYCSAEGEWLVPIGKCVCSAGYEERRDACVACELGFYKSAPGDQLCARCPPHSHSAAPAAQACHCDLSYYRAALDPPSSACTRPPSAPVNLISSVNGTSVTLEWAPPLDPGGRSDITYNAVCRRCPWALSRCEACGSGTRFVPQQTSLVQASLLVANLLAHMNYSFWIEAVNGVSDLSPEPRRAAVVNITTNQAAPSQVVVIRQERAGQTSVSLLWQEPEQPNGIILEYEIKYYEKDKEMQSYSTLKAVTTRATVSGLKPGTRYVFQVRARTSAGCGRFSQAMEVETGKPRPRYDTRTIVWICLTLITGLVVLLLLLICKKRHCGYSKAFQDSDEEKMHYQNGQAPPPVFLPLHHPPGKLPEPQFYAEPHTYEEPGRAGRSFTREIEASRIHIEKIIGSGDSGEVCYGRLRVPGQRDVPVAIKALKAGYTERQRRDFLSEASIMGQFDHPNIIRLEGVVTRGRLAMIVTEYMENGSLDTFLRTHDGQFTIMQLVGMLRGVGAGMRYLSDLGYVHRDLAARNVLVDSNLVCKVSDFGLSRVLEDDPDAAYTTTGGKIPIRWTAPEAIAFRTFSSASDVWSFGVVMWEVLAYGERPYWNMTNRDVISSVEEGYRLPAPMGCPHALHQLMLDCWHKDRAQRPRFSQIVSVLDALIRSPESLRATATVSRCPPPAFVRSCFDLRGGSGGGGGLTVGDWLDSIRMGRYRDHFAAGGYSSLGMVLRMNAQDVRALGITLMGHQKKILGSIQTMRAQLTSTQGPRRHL

[3] = target: T2, Ephrin type-A receptor 8 (Homo sapiens); details: at 10 µM
[4] = target: T3, Ephrin type-B receptor 1 (Homo sapiens) (UniProt P54762); details: at 1 µM
T3 sequence (whole entry): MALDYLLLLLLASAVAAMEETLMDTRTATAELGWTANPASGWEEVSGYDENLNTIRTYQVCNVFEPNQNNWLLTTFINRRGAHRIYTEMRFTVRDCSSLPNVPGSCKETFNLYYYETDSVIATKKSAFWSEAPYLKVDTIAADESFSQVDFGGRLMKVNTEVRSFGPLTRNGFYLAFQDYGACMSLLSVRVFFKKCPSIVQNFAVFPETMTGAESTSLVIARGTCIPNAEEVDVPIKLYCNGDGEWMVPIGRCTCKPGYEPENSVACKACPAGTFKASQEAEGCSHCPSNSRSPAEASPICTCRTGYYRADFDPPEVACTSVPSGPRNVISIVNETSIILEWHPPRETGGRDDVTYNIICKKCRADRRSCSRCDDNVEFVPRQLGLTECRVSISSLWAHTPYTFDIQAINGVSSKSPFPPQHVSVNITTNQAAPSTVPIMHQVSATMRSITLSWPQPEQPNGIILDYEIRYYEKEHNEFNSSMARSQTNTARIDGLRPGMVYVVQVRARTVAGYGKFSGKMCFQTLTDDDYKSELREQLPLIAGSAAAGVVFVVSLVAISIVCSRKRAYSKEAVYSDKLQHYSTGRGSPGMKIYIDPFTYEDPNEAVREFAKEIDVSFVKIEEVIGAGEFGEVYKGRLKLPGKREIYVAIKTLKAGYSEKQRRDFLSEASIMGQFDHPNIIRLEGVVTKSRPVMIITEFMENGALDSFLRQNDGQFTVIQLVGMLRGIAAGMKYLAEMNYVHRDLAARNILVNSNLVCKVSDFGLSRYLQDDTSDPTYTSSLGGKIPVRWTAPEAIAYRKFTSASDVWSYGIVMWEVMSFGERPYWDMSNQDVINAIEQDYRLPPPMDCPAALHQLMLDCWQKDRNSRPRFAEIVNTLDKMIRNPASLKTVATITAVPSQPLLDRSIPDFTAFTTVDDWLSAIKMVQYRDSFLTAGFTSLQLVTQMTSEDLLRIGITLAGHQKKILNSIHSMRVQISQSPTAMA

[5] = target: T3, Ephrin type-B receptor 1 (Homo sapiens); details: at 10 µM
[6] = target: T4, Ephrin type-B receptor 2 (Homo sapiens) (UniProt P29323); details: at 1 µM
T4 sequence (whole entry): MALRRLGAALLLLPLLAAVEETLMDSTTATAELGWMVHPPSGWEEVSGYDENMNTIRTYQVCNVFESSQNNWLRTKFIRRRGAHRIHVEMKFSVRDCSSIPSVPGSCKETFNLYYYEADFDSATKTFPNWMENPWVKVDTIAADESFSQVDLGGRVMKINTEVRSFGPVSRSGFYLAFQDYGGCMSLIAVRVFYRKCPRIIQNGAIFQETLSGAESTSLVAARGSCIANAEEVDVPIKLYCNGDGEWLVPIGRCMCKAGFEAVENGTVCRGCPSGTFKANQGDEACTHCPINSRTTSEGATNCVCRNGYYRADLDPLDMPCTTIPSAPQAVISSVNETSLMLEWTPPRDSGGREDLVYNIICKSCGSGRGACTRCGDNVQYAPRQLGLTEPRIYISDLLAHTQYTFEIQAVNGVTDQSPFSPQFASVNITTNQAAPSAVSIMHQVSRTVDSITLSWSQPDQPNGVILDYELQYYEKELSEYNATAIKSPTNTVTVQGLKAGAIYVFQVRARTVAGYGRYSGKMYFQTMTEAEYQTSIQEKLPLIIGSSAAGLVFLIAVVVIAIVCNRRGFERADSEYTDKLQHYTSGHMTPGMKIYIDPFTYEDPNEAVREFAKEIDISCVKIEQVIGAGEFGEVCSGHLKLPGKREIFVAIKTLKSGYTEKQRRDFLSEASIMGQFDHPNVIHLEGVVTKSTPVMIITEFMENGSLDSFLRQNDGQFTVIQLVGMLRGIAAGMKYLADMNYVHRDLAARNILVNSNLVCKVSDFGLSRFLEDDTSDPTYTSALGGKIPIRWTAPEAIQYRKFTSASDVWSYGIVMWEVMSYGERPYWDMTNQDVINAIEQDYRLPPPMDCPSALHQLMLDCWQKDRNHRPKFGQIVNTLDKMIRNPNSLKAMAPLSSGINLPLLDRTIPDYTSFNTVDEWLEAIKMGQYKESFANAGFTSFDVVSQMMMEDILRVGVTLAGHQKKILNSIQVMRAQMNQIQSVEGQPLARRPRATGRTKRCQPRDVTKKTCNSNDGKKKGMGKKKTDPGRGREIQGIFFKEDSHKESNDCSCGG

[7] = target: T4, Ephrin type-B receptor 2 (Homo sapiens); details: at 10 µM
[8] = target: T5, Ephrin type-B receptor 3 (Homo sapiens) (UniProt P54753); details: at 1 µM
T5 sequence (whole entry): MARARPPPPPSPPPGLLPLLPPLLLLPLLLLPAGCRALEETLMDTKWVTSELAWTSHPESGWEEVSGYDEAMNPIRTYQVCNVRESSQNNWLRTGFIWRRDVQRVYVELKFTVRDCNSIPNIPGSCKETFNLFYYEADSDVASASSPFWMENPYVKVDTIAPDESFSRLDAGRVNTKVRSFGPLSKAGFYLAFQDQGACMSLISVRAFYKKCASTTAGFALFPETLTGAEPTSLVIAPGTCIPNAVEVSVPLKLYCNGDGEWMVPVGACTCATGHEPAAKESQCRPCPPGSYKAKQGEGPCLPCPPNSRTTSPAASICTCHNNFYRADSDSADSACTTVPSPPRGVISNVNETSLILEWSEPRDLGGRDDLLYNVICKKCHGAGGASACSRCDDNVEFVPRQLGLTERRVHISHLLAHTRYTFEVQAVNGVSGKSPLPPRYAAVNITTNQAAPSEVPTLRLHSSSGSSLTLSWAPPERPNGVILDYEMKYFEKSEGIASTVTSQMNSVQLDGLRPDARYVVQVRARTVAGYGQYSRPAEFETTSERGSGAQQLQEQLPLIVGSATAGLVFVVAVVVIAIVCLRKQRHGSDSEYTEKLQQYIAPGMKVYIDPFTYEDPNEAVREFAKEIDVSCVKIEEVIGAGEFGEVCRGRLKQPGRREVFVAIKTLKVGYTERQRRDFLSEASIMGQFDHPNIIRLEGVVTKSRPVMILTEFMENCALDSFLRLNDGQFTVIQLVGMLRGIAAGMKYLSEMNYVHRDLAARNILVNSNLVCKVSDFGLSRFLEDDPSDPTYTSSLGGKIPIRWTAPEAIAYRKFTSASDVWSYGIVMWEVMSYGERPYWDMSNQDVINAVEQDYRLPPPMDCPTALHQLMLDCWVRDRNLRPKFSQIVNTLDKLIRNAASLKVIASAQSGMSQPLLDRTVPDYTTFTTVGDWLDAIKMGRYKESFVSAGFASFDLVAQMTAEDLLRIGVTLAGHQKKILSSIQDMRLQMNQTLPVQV

[9] = target: T6, Ephrin type-B receptor 4 (Homo sapiens) (UniProt P54760); details: at 10 µM
T6 sequence (whole entry): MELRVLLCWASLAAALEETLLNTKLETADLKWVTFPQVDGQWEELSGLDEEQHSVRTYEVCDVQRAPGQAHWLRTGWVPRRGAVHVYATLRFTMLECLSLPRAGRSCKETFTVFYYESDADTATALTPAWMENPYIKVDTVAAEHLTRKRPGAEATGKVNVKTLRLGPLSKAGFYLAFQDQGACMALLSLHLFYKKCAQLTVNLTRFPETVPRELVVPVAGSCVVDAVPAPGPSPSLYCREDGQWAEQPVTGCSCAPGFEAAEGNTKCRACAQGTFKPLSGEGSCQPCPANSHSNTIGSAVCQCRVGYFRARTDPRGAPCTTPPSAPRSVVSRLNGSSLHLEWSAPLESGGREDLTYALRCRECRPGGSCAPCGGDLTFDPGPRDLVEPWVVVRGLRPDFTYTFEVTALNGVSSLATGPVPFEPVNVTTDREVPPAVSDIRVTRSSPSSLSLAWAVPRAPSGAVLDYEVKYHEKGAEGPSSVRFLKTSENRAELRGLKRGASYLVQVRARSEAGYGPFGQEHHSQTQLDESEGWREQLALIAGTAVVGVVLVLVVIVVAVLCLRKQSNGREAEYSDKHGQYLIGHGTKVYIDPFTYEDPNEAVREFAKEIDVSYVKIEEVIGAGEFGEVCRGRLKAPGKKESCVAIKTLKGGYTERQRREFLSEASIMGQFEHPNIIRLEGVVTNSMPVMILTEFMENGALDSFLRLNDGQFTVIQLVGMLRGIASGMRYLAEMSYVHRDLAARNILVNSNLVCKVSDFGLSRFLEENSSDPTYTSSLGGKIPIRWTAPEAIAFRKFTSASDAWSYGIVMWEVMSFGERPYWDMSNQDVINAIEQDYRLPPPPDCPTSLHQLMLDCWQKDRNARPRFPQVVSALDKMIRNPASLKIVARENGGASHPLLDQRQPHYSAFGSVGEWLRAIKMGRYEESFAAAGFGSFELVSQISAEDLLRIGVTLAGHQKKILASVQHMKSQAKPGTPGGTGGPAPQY

[10] = target: Focal adhesion kinase 1 (Homo sapiens) (UniProt Q05397); details: at 1 µM
[11] = target: Ephrin type-A receptor 5 (Homo sapiens) (UniProt P54756); details: at 1 µM
[12] = target: Ephrin type-A receptor 5 (Homo sapiens) (UniProt P54756); details: at 10 µM
[13] = target: T5, Ephrin type-B receptor 3 (Homo sapiens); details: at 10 µM
[14] = target: T6, Ephrin type-B receptor 4 (Homo sapiens); details: at 1 µM
[15] = target: Receptor tyrosine-protein kinase erbB-4 (Homo sapiens) (UniProt Q15303); details: at 1 µM
[16] = target: Receptor tyrosine-protein kinase erbB-4 (Homo sapiens) (UniProt Q15303); details: at 10 µM

Ephrin type-A receptor 5 (Homo sapiens), sequence (P54756 whole entry): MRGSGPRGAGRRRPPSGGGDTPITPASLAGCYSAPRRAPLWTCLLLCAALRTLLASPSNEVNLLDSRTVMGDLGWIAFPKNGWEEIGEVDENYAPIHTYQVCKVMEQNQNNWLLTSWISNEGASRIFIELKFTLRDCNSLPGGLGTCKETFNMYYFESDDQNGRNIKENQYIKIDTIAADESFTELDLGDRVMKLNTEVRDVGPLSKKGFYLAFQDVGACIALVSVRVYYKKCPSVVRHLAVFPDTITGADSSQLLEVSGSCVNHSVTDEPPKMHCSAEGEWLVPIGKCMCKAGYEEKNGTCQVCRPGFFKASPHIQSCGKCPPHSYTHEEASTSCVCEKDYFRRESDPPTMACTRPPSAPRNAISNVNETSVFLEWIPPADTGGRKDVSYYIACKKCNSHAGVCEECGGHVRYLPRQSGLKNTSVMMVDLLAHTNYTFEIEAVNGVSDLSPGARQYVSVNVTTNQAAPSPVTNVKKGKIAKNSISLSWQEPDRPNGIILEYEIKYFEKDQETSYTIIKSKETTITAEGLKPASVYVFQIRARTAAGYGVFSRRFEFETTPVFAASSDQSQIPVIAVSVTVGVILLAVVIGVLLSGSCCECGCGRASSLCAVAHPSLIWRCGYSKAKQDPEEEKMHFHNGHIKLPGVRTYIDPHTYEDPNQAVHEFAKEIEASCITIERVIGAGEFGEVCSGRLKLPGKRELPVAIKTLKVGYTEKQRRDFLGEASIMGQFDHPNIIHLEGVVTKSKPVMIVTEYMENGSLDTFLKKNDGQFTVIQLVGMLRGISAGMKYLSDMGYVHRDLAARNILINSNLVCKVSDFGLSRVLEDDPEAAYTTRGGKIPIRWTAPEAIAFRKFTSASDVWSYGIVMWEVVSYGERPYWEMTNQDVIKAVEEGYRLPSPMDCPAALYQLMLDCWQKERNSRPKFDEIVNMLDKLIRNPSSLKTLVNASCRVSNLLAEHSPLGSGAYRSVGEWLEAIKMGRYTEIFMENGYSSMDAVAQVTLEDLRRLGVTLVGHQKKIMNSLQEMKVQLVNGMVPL
Receptor tyrosine-protein kinase erbB-4 (Homo sapiens), sequence (Q15303 whole entry): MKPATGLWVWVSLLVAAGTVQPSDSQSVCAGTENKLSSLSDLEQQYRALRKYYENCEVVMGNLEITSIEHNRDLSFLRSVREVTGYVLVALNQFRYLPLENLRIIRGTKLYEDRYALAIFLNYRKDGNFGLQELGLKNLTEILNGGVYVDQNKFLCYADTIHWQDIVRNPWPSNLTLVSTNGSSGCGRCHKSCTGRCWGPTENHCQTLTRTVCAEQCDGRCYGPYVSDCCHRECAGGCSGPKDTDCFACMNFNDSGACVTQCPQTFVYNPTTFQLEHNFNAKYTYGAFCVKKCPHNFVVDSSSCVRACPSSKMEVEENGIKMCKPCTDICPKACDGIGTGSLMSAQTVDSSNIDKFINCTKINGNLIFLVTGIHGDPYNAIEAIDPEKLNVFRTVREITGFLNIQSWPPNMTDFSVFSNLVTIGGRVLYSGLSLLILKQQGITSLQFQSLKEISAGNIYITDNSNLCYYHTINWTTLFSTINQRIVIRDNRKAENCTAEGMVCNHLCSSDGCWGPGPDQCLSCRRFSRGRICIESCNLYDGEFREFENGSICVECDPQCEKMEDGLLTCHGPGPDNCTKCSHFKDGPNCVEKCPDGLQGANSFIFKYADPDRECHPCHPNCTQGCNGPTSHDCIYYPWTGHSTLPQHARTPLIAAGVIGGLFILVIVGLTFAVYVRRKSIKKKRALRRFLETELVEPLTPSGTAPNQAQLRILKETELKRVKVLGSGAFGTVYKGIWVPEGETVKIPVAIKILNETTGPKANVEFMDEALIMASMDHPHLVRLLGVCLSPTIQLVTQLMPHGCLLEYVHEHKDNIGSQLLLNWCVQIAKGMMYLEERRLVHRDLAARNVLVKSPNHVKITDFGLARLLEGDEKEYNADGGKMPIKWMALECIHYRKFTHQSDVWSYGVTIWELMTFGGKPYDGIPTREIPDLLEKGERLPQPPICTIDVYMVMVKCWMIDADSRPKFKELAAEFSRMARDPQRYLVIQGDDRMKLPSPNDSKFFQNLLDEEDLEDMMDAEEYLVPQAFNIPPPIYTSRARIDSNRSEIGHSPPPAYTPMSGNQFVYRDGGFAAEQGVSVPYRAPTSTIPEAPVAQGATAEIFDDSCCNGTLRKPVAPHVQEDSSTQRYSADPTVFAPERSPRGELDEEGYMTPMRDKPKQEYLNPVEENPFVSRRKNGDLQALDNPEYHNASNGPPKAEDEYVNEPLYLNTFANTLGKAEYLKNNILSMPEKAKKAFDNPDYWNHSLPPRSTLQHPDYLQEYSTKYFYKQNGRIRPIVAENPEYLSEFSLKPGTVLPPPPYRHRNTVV
Focal adhesion kinase 1 (Homo sapiens), sequence (Q05397 2-1052 limits assumed): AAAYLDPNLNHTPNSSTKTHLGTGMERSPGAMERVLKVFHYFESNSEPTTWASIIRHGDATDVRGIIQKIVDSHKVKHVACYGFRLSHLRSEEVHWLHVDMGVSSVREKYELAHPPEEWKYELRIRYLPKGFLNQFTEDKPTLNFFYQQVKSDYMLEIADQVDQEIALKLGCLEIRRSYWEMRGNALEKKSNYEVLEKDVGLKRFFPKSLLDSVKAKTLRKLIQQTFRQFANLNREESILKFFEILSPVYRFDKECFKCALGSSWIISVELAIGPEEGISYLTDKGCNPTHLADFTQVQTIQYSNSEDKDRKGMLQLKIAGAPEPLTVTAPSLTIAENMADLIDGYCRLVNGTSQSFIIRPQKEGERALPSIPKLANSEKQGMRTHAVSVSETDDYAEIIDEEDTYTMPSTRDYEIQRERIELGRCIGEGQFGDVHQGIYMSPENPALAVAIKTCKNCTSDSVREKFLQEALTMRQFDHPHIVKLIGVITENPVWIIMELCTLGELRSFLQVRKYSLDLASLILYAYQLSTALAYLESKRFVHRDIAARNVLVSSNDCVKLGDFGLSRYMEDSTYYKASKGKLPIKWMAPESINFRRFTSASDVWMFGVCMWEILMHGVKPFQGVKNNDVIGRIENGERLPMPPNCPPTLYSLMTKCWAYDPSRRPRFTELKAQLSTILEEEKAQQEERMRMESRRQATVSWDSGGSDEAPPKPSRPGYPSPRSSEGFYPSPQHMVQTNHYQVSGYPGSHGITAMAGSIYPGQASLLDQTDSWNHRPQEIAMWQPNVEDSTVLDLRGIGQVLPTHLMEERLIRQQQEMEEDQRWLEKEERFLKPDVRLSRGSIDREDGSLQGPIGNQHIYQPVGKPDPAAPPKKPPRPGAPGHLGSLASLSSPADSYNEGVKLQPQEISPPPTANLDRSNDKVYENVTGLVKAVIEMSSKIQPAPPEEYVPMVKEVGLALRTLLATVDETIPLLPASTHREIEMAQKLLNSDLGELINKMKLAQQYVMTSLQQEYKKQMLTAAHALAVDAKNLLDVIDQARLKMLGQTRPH

SMILES | residual activity [1] | residual activity [2] | residual activity [3] | residual activity [4] | residual activity [5] | residual activity [6] | residual activity [7] | residual activity [8] | residual activity [9] | residual activity [10] | residual activity [11] | residual activity [12] | residual activity [13] | residual activity [14] | residual activity [15] | residual activity [16]
O=C(Nc1nc2ccccc2n1CCN1CCOCC1)c1cccc([N+](=O)[O-])c1 | 81% | 108% | 103% | 100% | 103% | 113% | 110% | 110% (inactive) | 109% | 131% |  |  |  |  |  | 
O=C1NC(=O)C(c2cn(CCCn3ccnc3)c3ccccc23)=C1Nc1ccccc1 |  |  |  |  |  | 115% | 122% | 114% (inactive) | 119% | 119% | 125% | 109% | 148% | 109% | 70% | 13%
